Source: PubChem BioAssay
Compounds with a hit are over-represented: about 4.3% of the library has one in this group of screens.
FAS-TE inh – inhibitors of human fatty acid synthase thioesterase domain; AID 602261; P49327; recombinant FAS-TE, OMFH fluorogenic substrate, fluorescence endpoint; 0.67% of 360,000 active; inhibition, % at 15 µM;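 active means compounds whose normalised, plate-corrected inhibition of enzyme fluorescence in the single-dose primary screen is 50% or more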
ADAM10 inh – inhibits human ADAM10. O14672. recombinant ADAM10, EDANS/DABCYL FRET peptide cleavage, 3 h. inhibition, % at 7 µM. 0.62% of 370,000 active;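 active means inhibition above a per-campaign cutoff equal to the mean of compounds falling between control-based bounds plus 3 SD, cut at about 20% in these data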
GRIN3A LBD mod – modulators (binders) of human NR3A ligand-binding domain. NR3A LBD differential scanning fluorimetry, Tm shift; 0% = protein alone, 100% = glycine-bound protein. Tm shift relative to glycine control, % at 25 µM. AID 1259313. 2.5% of 340,000 active;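 active means melting temperature shift of at least 10% of the positive control shift, at one fixed dose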
HGIII-sPLA2 inh – Inhibits HGIII-sPLA2 liposome hydrolysis, primary screen | Q9NZ20 | QFRET BODIPY PC-A2 liposome hydrolysis, fluorescence | inhibition, % at 12.2 µM | 0.56% of 370,000 active;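 active means inhibition above mean plus 3 SD of compounds lying within the high and low control bounds, cut at about 19% in these data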
ADAM17 inh – ADAM17 inhibition, QFRET primary screen | P78536 | recombinant ADAM17, EDANS/DABCYL FRET peptide cleavage | inhibition, % at 6.95 µM | 0.83% of 370,000 active | AID 720648;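 active means inhibition above the mean of compounds lying between control limits plus 3 SD, set per campaign, cut at about 8.5% in these data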
Target sequence (P78536 215-824 limits assumed): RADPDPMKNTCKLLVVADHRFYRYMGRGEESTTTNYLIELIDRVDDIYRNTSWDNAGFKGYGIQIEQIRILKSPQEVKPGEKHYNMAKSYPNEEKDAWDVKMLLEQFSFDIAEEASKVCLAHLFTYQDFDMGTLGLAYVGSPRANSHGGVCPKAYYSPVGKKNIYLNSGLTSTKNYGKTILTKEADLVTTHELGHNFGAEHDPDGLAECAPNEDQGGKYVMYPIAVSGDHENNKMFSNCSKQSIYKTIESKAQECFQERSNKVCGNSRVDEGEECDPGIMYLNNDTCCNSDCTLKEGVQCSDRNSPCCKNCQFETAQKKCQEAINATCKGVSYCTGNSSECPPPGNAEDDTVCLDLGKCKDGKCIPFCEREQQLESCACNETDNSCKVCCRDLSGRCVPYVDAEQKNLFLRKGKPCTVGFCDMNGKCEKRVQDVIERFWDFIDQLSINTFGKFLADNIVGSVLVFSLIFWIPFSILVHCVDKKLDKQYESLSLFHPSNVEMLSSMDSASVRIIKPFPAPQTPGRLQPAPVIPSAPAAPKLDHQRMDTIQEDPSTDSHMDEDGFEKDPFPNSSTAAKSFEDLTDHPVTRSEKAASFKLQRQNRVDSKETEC
sPLA2 confirm – human GIII-sPLA2 inhibition, confirmation; shares compounds with HGIII-sPLA2 inh; recombinant hGIII-sPLA2, BODIPY PC-A2 QFRET fluorescence; inhibition, % at 12.2 µM; 34% of 2,000 active;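 active means mean inhibition across triplicates above the hit cutoff set in the earlier primary screen, cut at about 19% in these data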
BODIPY interf – counter-screen for HGIII-sPLA2 inhibitors: 535nm fluorescence interference; shares compounds with HGIII-sPLA2 inh; BODIPY FL product fluorescence interference, QFRET; inhibition, % at 12.2 µM; 8.5% of 2,000 active;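 active means average inhibition above the solvent-only control mean plus 3 SD, cut at about 6% in these data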
BODIPY interf DR – 535nm optical interference dose response, HGIII-sPLA2 counter-screen; shares compounds with HGIII-sPLA2 inh; 240 tested, under 10 active; AID 743455; IC50, µM; BODIPY FL product fluorescence interference, cell-free;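 active means IC50 at or below 10 µM; inactive means IC50 above 10 µM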
Of the large screens only hits and unclear results are named; the others gave an inactive call (follow-up assays come after a bar, where shown).

Cc1ccc(C)c(Nc2nc3c(S(=O)(=O)c4ccccc4)nnn3c3ccccc23)c1	none
Cc1cccc2cc3c(N)c(C(=O)N4CCc5ccccc54)sc3nc12	none
Cc1ccc(Nc2nnc(SCC(=O)Nc3ncc(S(=O)(=O)c4ccc([N+](=O)[O-])cc4)s3)s2)cc1	GRIN3A LBD mod 16, HGIII-sPLA2 inh 20 | sPLA2 confirm inactive | BODIPY interf inactive
COc1cccc(-c2n[nH]c(=S)n2Cc2ccco2)c1	HGIII-sPLA2 inh 22.6 | sPLA2 confirm 25.0 | BODIPY interf inactive
CO/N=C/c1ccc(Sc2ccc(C)cc2)c([N+](=O)[O-])c1	none
Cc1cccc(NC(=S)NNC(=O)c2nn(C)cc2Cl)c1	HGIII-sPLA2 inh 37 | sPLA2 confirm 43 | BODIPY interf inactive | BODIPY interf DR inactive
S=c1nn[nH]c2ccccc12	HGIII-sPLA2 inh 23.1 | sPLA2 confirm inactive | BODIPY interf inactive
COc1ccccc1NC(=O)c1c(C)cc(=O)oc1C	none
C=CCn1c(SCC(=O)Nc2cc(C)on2)nc2sc(CC)cc2c1=O	none
COC(=O)[C@]12C[C@H](CC(=O)NCCC(C)C)C(=O)N(CCC3=CCCCC3)C1=C[C@H](COCc1ccccc1)O[C@@H]2C	none (no result: FAS-TE inh, GRIN3A LBD mod)
FC(F)(F)c1cnc(NNC(=S)Nc2cccnc2)c(Cl)c1	HGIII-sPLA2 inh 20 | sPLA2 confirm 33 | BODIPY interf inactive | BODIPY interf DR inactive
COc1ccc(-c2cc(-c3nnc4sc(Cc5cccs5)nn34)[nH]n2)cc1	none (no result: FAS-TE inh, GRIN3A LBD mod)
O=C(c1ccc(Br)cn1)N1CCC(Oc2cccnc2)CC1	none (no result: FAS-TE inh, GRIN3A LBD mod)
O=C(NNC(=S)Nc1ccc(Cl)c(Cl)c1)c1ccccn1	HGIII-sPLA2 inh 32 | sPLA2 confirm 42 | BODIPY interf 6.5
CC(C)CN(C(=O)COC(=O)CCc1nc2ccccc2s1)c1c(N)n(Cc2ccccc2)c(=O)[nH]c1=O	HGIII-sPLA2 inh 19 | sPLA2 confirm inactive | BODIPY interf inactive
Oc1cccc(NC(=S)Nc2ccc(SC(F)F)cc2)c1	GRIN3A LBD mod 16, HGIII-sPLA2 inh 35 | sPLA2 confirm inactive | BODIPY interf inactive
COc1cccc(CN[C@@H]2CC[C@@]34CCCN3C(=O)CCC[C@H]4C2)c1	none (no result: FAS-TE inh, GRIN3A LBD mod)
Cc1ccc(C(=O)NC(=S)NNC(=O)c2ccccc2)cc1	HGIII-sPLA2 inh 24 | sPLA2 confirm 40 | BODIPY interf inactive | BODIPY interf DR inactive
Cc1ccc(N2CCOCC2)c2c1C(=O)c1ccccc1C2=O	HGIII-sPLA2 inh 25 | sPLA2 confirm 29 | BODIPY interf inactive | BODIPY interf DR inactive
O=C(Nc1ccc(Cl)c(Cl)c1)N1CCCCCC1	none
Cc1ccc(NC(=S)NNC(=O)c2nnn(-c3ccccc3)c2C)cc1	HGIII-sPLA2 inh 36 | sPLA2 confirm 31 | BODIPY interf inactive | BODIPY interf DR inactive
O=S1(=O)N[C@H](Cc2ccccc2)COc2cc(Br)ccc21	none (no result: FAS-TE inh, GRIN3A LBD mod)
Cc1[nH][nH]c(=O)c1C(c1ccccc1[N+](=O)[O-])C(C#N)C#N (configuration not stated)	none
COc1ccc(CSC(=N)N)cc1[N+](=O)[O-]	none
N=C(N)SCc1ccc(Cl)cc1Cl	HGIII-sPLA2 inh 38.8 | sPLA2 confirm inactive | BODIPY interf inactive
COc1cccc(Cn2cc(COC(=O)NCCc3c[nH]c4ccccc34)nn2)c1	none (no result: FAS-TE inh, GRIN3A LBD mod)
CCOc1ccc(NC(=S)NC(=O)c2c(Cl)cnn2CC)c([N+](=O)[O-])c1	HGIII-sPLA2 inh 22.3 | sPLA2 confirm 20.4 | BODIPY interf inactive
O=C(NNc1nc(-c2ccc(F)cc2)cs1)c1ccccc1	HGIII-sPLA2 inh 29.4 | sPLA2 confirm 40.5 | BODIPY interf 8.1
Cc1ccccc1NC(=O)CSc1nc(N)c2c3c(sc2n1)CSC(C)(C)C3	none
O=C(CSc1nccn1-c1ncc(C(F)(F)F)cc1Cl)c1ccc(Br)cc1	none (no result: ADAM10 inh, HGIII-sPLA2 inh, ADAM17 inh)
COc1cccc(-n2c(SCc3cc(=O)oc4cc(O)c(O)cc34)nc3ccccc3c2=O)c1	HGIII-sPLA2 inh 20 | sPLA2 confirm inactive | BODIPY interf inactive
COC(=O)c1cc2c(c3c4cc(OC)ccc4n(S(=O)(=O)c4ccc(OC)cc4)c13)C(=O)N(Cc1ccc(N(C)C)cc1)C2	none (no result: FAS-TE inh, GRIN3A LBD mod)
COc1ccc(Cn2cc(CN3[C@H](CC(C)C)COc4cc(Br)ccc4S3(=O)=O)nn2)cc1	none (no result: FAS-TE inh, GRIN3A LBD mod)
N#Cc1cccc(NC(=O)OC2CC3CC2[C@H]2CCCCN2C3)c1 (some centres not stated)	none (no result: FAS-TE inh, GRIN3A LBD mod)
CCOc1ccc(S(=O)(=O)Nc2cc(SCC(=O)O)c(O)c3ccccc23)cc1	none
CCOC(=O)[C@]12CCCCC/C=C\1N(CCc1ccc(Cl)cc1)C(=O)[C@H]2CC(=O)N1CCCCC1	none (no result: FAS-TE inh, GRIN3A LBD mod)
COc1cccc(/C=N/N=C(\N)c2nonc2N)c1O	HGIII-sPLA2 inh 19.8 | sPLA2 confirm inactive | BODIPY interf inactive
Cc1ccccc1NC(=O)c1c(C)[nH]c(=S)c(C#N)c1-c1ccco1	HGIII-sPLA2 inh 20 | sPLA2 confirm 20 | BODIPY interf inactive
COc1ccccc1NC(=O)COc1ccc(-c2nn(C)c(=O)c3ccccc23)cc1	none
O=C(NNc1nc(-c2ccccc2)cs1)c1ccc(F)cc1	HGIII-sPLA2 inh 36.4 | sPLA2 confirm 45.6 | BODIPY interf 10.7
COC(=O)C[C@@H]1CC[C@H]2[C@H](COc3ccc(NC(=O)c4ccc(OC)cc4)cc3C(=O)N2C)O1	none (no result: FAS-TE inh, GRIN3A LBD mod)
CCOC(=O)[C@]12CCCC=C1N(CCCOC)C(=O)[C@@H]2CC(=O)NCCc1ccccc1OC	none (no result: FAS-TE inh, GRIN3A LBD mod)
COc1ccc(/C=N/NC(=O)c2cc(O)c(O)c(O)c2)cc1Cn1cc([N+](=O)[O-])cn1	HGIII-sPLA2 inh 21 | sPLA2 confirm 27 | BODIPY interf inactive
CCC1CCCCN1C(=S)NCc1ccccc1 (configuration not stated)	HGIII-sPLA2 inh 24 | sPLA2 confirm inactive | BODIPY interf inactive
Cc1cc(N2CCCC2)ccc1NC(=O)COc1cccc(C(F)(F)F)c1	HGIII-sPLA2 inh 21.8 | sPLA2 confirm 35.2 | BODIPY interf inactive | BODIPY interf DR inactive
O=C1NC(=O)C(Cc2ccccc2)(c2ccccc2)N1 (configuration not stated)	none
Nc1[nH]c(C(=O)c2ccccc2)c(-c2ccccc2C(F)(F)F)c1C(=O)c1cccs1	HGIII-sPLA2 inh 20 (no result: GRIN3A LBD mod) | sPLA2 confirm inactive | BODIPY interf inactive
COc1cc(/C=N\NC(=O)CNC(=O)C(c2ccccc2)c2ccccc2)ccc1O	none
Cc1ccccc1NC(=O)c1c(C)cc(=O)oc1C	HGIII-sPLA2 inh 23 | sPLA2 confirm inactive | BODIPY interf inactive
CCCN(C(=O)C1CCCN(c2ncnc3c2nc2n3CCCCC2)C1)c1ccccc1C (configuration not stated)	none (no result: FAS-TE inh, GRIN3A LBD mod)
C[C@H](NS(=O)(=O)c1ccc([N+](=O)[O-])cc1)C(=O)NCCNC(=O)[C@@H](C)NS(=O)(=O)c1ccc([N+](=O)[O-])cc1	none (no result: FAS-TE inh, GRIN3A LBD mod)
CCCCN(CCCC)C(=O)CSc1nnc2n(C)c(=O)c3c4c(sc3n12)CCCC4	none
CC(=O)Nc1ccc(NC(=O)C(C)OC(=O)CCN=C2NS(=O)(=O)c3ccccc32)cc1 (configuration not stated)	none
CN1CCN(NC(=O)c2cccc(Br)c2)CC1	HGIII-sPLA2 inh 21 | sPLA2 confirm inactive | BODIPY interf inactive
